This is a sample that favours compounds with a hit; in the whole collection about 1.9% have one here.
HTR5A ag ctr – HTR5A agonism, opioid heterodimer counter-screen; HTR5A agonist assay, luminescence, cell-based; activation, % at 9.3 µM; 0.61% of 340,000 active; in the data active = activation mostly above about 9.5%, no sharp cut-off; inactive = mostly below about 7.6%;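 also: 0% = cells with vehicle only and 100% = reference agonist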
Target sequence (P47898 whole entry, looked up): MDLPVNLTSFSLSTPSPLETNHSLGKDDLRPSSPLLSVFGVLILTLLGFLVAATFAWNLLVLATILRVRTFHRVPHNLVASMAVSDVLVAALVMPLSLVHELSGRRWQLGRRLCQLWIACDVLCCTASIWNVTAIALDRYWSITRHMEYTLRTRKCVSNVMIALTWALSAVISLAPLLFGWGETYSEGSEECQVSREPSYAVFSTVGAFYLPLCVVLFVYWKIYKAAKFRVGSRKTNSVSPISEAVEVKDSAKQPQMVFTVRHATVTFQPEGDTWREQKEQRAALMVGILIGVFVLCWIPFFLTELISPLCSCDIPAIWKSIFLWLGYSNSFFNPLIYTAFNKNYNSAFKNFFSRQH
HTR5A inv ctr – counter-screen for OPRM1-OPRD1 inverse agonists: human HTR5A inverse agonism | P47898 | HTR5A cell line, luminescence | inhibition, % at 9.3 µM | 0.083% of 340,000 active; in the data active = inhibition mostly above about 23%, no sharp cut-off; inactive = mostly below about 18%;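 also: 0% = cells with DMSO and 100% = no-cell wells with DMSO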
bovine MsrA act – activates bovine MsrA enzyme. AID 602163. purified bovine MsrA, absorbance read-out. 0.3% of 360,000 active. activation, % at 10.6 µM; in the data active = activation above about 7.5%;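 also: 0% = vehicle and 100% = reference activator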
MOR-DOR inv ag – inverse agonists of human mu-delta opioid receptor heterodimerization; inhibition, % at 9.3 µM; 0.21% of 340,000 active; cell-based MOR-DOR heterodimer luminescence, inverse agonism; in the data active = inhibition above about 22%, passing the limit was not always enough;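 also: 0% = cells with DMSO and 100% = wells without cells with DMSO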
MsrA inhibitor – inhibitors of bovine MsrA. purified bovine MsrA, absorbance read-out. inhibition, % at 15.5 µM. 0.75% of 360,000 active. AID 651718;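 also: 0% = vehicle wells with enzyme and 100% = reference inhibitor wells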
MOR-DOR ag – OPRM1-OPRD1 heterodimerization agonism; P35372+P41143; cells, luminescence; activation, % at 9.3 µM; 0.3% of 340,000 active; AID 504326; in the data active = activation above about 18%;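 also: 0% = vehicle-treated cells and 100% = reference agonist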
MsrA inh confirm – confirmation of bovine MsrA inhibitors. 41% of 2,300 active. purified bovine MsrA, absorbance read-out. inhibition, % at 15.5 µM. AID 651822. shares compounds with MsrA inhibitor;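 also: coupled to thioredoxin reductase with NADPH and selenocystamine and DMSO as substrate; 0% = vehicle only and 100% = full effect of reference inhibitor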
* hit, by the source's call; nt = no result shown. Rule as the data show it, unless noted: active = inhibition above about 4.5%; inactive = the rest.

SMILES	HTR5A ag ctr	HTR5A inv ctr	bovine MsrA act	MOR-DOR inv ag	MsrA inhibitor	MOR-DOR ag	MsrA inh confirm
CCn1c(O)c(N=NC(=O)CNc2ccc(C)cc2)c2ccccc21	0	-3	-5	-4	2	1	nt
O=C(c1ccco1)N(CCO)Cc1cc2cc3c(cc2[nH]c1=O)OCO3	-3	7	-1	11	6.1*	-2	3
Cc1cc(=O)oc2cc(OC(C)C)ccc12	1	-7	0	9	2	-2	nt
OC(c1ccccc1)(c1ccccc1)C1CCN(CCCOc2ccc(-c3ccncc3)cc2)CC1	nt	nt	nt	nt	1	nt	nt
Cc1c(OCC(N)=O)ccc2c(-c3ccccc3)cc(=O)oc12	-1	2	1	15	31*	-3	40*
Nc1cc2sc(-c3ccc(C(=O)O)cc3)nc2cc1Cl	4	16	-3	-13	5.5*	2	4
CCCn1c(C)cc(/C=C(\C#N)C(=O)O)c1C	-2	4	-8	11	6.8*	-2	4
O=C(Nc1nc2ccccc2[nH]1)c1ccc(Br)o1	-1	19	-5	1	4.8*	0	3
COC(=O)[C@]12C[C@H](CC(=O)NCc3cccc4ccccc34)C(=O)N(CCC3=CCCCC3)C1=C[C@H](COCc1ccccc1)O[C@@H]2C	nt	nt	nt	nt	0	nt	nt
Cc1cc(/C=C(\C#N)C(=O)N2CCCCC2)cc(C)c1O	4	-6	-5	17	4.8*	-2	3
COC(=O)C1=C(C)N(C)C(=NCc2cc(OC)c(OC)c(OC)c2)NC1c1cccc(F)c1 (stereo not given)	nt	nt	nt	nt	-1	nt	nt
COC(=O)CSc1nc(N2CCOCC2)c2c(c1C#N)CCCC2	-4	7	-2	5	8.2*	-1	6.9*
COc1cccc(CNC(=O)[C@H]2CCCN2C(=O)[C@H]2CCCN2C(=O)N2CCOCC2)c1	nt	nt	nt	nt	-1	nt	nt
Cc1cc(-c2ccc(Cl)cc2)n2nc(N)nc2n1	5	-12	-10	4	1	-1	nt
CC(C)c1nc(NCCO)c(C#N)c2c1CCCC2	6	-15	-12	-5	8.8*	1	7.0*
COc1cc(/C=N/NC(=O)c2ccc3c(c2)OCCO3)cc(Br)c1O	-1	3	-5	14	5.2*	-3	5.3*
Nc1n[nH]c(N)c1N=Nc1cccc(F)c1	1	8	-3	-6	4	1	nt
NS(=O)(=O)c1ccc(O)c(N2C(=O)c3cccc4c(C(=O)O)ccc(c34)C2=O)c1	-1	4	-1	0	5.0*	0	4
COc1cccc(-n2nc(C(N)=O)c(O)cc2=O)c1	2	-5	-9	14	0	-2	nt
O=C(CN1CCCCCC1)Nc1ccc([N+](=O)[O-])cc1Br	8	-22	-6	-36	4.8*	6	7.2*
Cc1cc(/C=C(\C#N)C(=O)Nc2ccccc2F)c(C)[nH]1	-4	9	0	6	4.7*	-1	3
O=C(N/N=C1\CCCc2ccccc21)c1ccccc1Cl	1	-22	-1	7	-1	-1	nt
COc1ccc(N=C2CC(C)(C)CC(=O)/C2=C(/O)c2ccccc2)cc1	1	-10	-2	1	4.9*	0	1
COc1ccc(S(=O)(=O)Oc2cccc(/C=N/N=C3/NC(=O)C(CC(=O)O)S3)c2)cc1 (stereo not given)	1	-3	-3	8	5.2*	-1	2
CC(C)c1c(C(=O)N/N=C/c2ccco2)nnn1-c1nonc1N	1	-1	-3	10	3	-2	nt
C[C@@H]1CN([C@H](C)CO)C(=O)c2cc(Br)cnc2O[C@H]1CN(C)C(=O)c1ccc(F)cc1	nt	nt	nt	nt	1	nt	nt
Cc1cccc(C)c1NC(=O)C1C(c2ccc3c(c2)OCO3)=Nc2ccccc2N1C(=O)c1cccc2ccccc12 (stereo not given)	nt	nt	nt	nt	3	nt	nt
Nc1ccc(Cl)c(-c2nc3ncccc3o2)c1	0	4	-1	12	0	-2	nt
O=Cc1c(-c2ccccc2)nc2ccccn12	0	-7	-2	15	13*	-3	10*

Source: PubChem BioAssay (The Scripps Research Institute Molecular Screening Center)
